From the supplement of paper PMC9135407
Where “and” joins values, the source holds several entries; their conditions need not be identical. Equal entries are not always repeated. Structures can show the parent of a compound that is named as a salt. Among all 5,800 compounds or so, about 620 (11%) showed activity.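 The calls were made as follows: active = score above a cut-off or among the top three wells of a plate; in these data no inactive exceeds 0.85.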 The full list was thinned out, with actives kept by preference.

Tested on: primary human hepatic stellate cells (donor 1)
Assay: scaled lipid accumulation score (0 = DMSO-like, 1 = nortriptyline-like); higher = stronger HSC inactivation (lipid re-accumulation), active = hit call of the paper
Conditions: 48 h
[1] = library stock concentration: 1 mM
[2] = library stock concentration: 80 uM
[3] = library stock concentration: 400 uM
[4] = library stock concentration: 2 mM
[5] = library stock concentration: 10 mM
[6] = library stock concentration: 3.33 mM
[7] = library stock concentration: 2.6 mM

CC/C=C\C/C=C\C/C=C\C/C=C\C/C=C\CCCCCC(=O)O [Docosapentaenoic acid]
scaled lipid accumulation score [1]: ≤ -0.021 (inactive)

CC/C=C\C/C=C\C/C=C\C/C=C\C/C=C\CCCCCC(=O)O [Docosapentaenoic Acid]
scaled lipid accumulation score [1]: ≤ 0 (inactive)

COc1cc2nccc(Oc3ccc(NC(=O)Nc4cc(C)on4)c(Cl)c3)c2cc1OC
scaled lipid accumulation score [2]: 0.016 (inactive) | scaled lipid accumulation score [3]: ≤ 0 (inactive) | scaled lipid accumulation score [4]: 0.009 (inactive) | scaled lipid accumulation score [5]: 0.246 (inactive)

COc1cc2nccc(Oc3ccc(NC(=O)Nc4cc(C)on4)c(Cl)c3)c2cc1OC [AV951 (KRN951, Tivozanib) (0.4 mM)]
scaled lipid accumulation score [3]: ≤ -0.005 (inactive)

COc1cc2nccc(Oc3ccc(NC(=O)Nc4cc(C)on4)c(Cl)c3)c2cc1OC [VEGFR Tyrosine Kinase Inhibitor IV]
scaled lipid accumulation score [6]: ≤ 0 (inactive)

COc1cc2nccc(Oc3ccc(NC(=O)Nc4ccc(F)cc4F)c(F)c3)c2cc1OC [listing 1 of 3 here]
scaled lipid accumulation score [6]: 0.473 (inactive)

COc1cc2nccc(Oc3ccc(NC(=O)Nc4ccc(F)cc4F)c(F)c3)c2cc1OC [listing 2 of 3 here]
scaled lipid accumulation score [5]: 1.22 (active)

COc1cc2nccc(Oc3ccc(NC(=O)Nc4cc(C)on4)c(Cl)c3)c2cc1OC [AV951 (KRN951, Tivozanib) (10 mM)]
scaled lipid accumulation score [5]: 0.775 (inactive)

COc1cc2nccc(Oc3ccc(NC(=O)NC4CC4)c(Cl)c3)c2cc1C(N)=O
scaled lipid accumulation score [3]: 0.067 (inactive) | scaled lipid accumulation score [4]: ≤ -0.005 (inactive) | scaled lipid accumulation score [5]: ≤ -0.005 (inactive)

COc1cc2nccc(Oc3ccc(NC(=O)NC4CC4)c(Cl)c3)c2cc1C(N)=O [Lenvatinib (E7080)]
scaled lipid accumulation score [6]: 0.055 (inactive) | scaled lipid accumulation score [5]: ≤ 0 (inactive)

COc1cc(Oc2ccnc3cc(OC)c(OC)cc23)ccc1NC(=O)NC(C)c1nccs1 (stereo not drawn)
scaled lipid accumulation score [2]: ≤ -0.016 (inactive) | scaled lipid accumulation score [3]: ≤ -0.016 (inactive) and ≤ -0.005 (inactive) | scaled lipid accumulation score [4]: ≤ -0.016 (inactive) and ≤ -0.005 (inactive) | scaled lipid accumulation score [5]: 0.713 (inactive) and 0.552 (inactive)

COc1cc2nccc(Oc3ccc(NC(=O)Nc4cc(C)on4)c(Cl)c3)c2cc1OC [Tivozanib (AV-951)]
scaled lipid accumulation score [6]: 0.068 (inactive) | scaled lipid accumulation score [5]: 0.098 (inactive)

COc1cc2nccc(Oc3ccc(NC(=O)Nc4cc(C)on4)c(Cl)c3)c2cc1OC [AV951 (KRN951, Tivozanib) (2 mM)]
scaled lipid accumulation score [4]: ≤ -0.005 (inactive)

COc1cc2nccc(Oc3ccc(NC(=O)Nc4ccc(F)cc4F)c(F)c3)c2cc1OC [listing 3 of 3 here]
scaled lipid accumulation score [5]: 1.05 (active)

CC(=O)N(O)[C@@H]1c2cc(C#N)ccc2OC(C)(C)[C@H]1O
scaled lipid accumulation score [5]: ≤ 0 (inactive)

O=C(O)CCC/C=C\C[C@@H]1[C@@H](/C=C/C(F)(F)COc2ccccc2)[C@H](O)C[C@@H]1O [Tafluprost (free acid)]
scaled lipid accumulation score [1]: 0.007 (inactive)

CCCCC[C@H](O)/C=C/[C@@H]1[C@@H](C/C=C\CCCCN(C)C)[C@@H](O)C[C@H]1O [Prostaglandin F2.alpha. dimethyl amine]
scaled lipid accumulation score [1]: ≤ 0 (inactive)

CCCCCCCCCCCCCCCCCCOCC(COP(=O)([O-])OCC[N+](C)(C)C)OC (stereo not drawn)
scaled lipid accumulation score [5]: ≤ -0.024 (inactive)

O=C(O)CCC/C=C\C[C@@H]1[C@@H](/C=C/C(=O)CCc2ccccc2)[C@H](O)C[C@@H]1O [15-keto-17-phenyl trinor Prostaglandin F2.alpha.]
scaled lipid accumulation score [1]: ≤ 0 (inactive)

CCCCC[C@H](O)/C=C/[C@@H]1[C@@H](C/C=C\CCCC(=O)OCC(O)CO)[C@@H](O)C[C@H]1O (stereo partly drawn) [Prostaglandin F2.alpha.-1-glyceryl ester]
scaled lipid accumulation score [1]: ≤ 0 (inactive)

CCCCCCCC(=O)CC[C@@H]1[C@@H](C/C=C\CCCC(=O)OC(C)C)[C@@H](O)C[C@H]1O [Unoprostone isopropyl ester]
scaled lipid accumulation score [1]: ≤ 0 (inactive)

CN1CCN(Cc2ccc(-c3cnc4[nH]cc(-c5ccc6[nH]ccc6c5)c4c3)cc2)CC1 [listing 1 of 2 here]
scaled lipid accumulation score [4]: 1.3 (active)

CN1CCN(Cc2ccc(-c3cnc4[nH]cc(-c5ccc6[nH]ccc6c5)c4c3)cc2)CC1 [listing 2 of 2 here]
scaled lipid accumulation score [2]: ≤ -0.001 (inactive) | scaled lipid accumulation score [3]: 0.001 (inactive) | scaled lipid accumulation score [5]: 0.422 (inactive)

O=C(O)c1ccc(-c2c[nH]c3ncc(-c4ccccc4)cc23)cc1C1CCCC1
scaled lipid accumulation score [6]: ≤ -0.009 (inactive) | scaled lipid accumulation score [5]: 0.079 (inactive) and ≤ -0.001 (inactive)

NC[C@H]1O[C@@H](n2cnc3c(N)ncnc32)[C@H](O)[C@@H]1O [5'-Amino-5'-deoxyadenosine p-toluenesulfonate salt]
scaled lipid accumulation score [5]: ≤ 0 (inactive)

CCN(CC)CCOc1ccc2c(c1)C(=O)c1cc(OCCN(CC)CC)ccc1-2 [Tilorone] [listing 1 of 2 here]
scaled lipid accumulation score [5]: 0.879 (active)

CCCOc1cc(N)ccc1C(=O)OCCN(CC)CC [Propoxycaine hydrochloride]
scaled lipid accumulation score: ≤ 0 (inactive)

CCN(CC)CCOc1ccc2c(c1)C(=O)c1cc(OCCN(CC)CC)ccc1-2 [Tilorone] [listing 2 of 2 here]
scaled lipid accumulation score (library stock concentration: 4.9 mM): 0.006 (inactive)

FC(F)(F)COCC(F)(F)F [Flurothyl]
scaled lipid accumulation score (library stock concentration: 11 mM): ≤ -0.001 (inactive)

OCCC#Cc1nc(-c2ccc(F)cc2)c(-c2ccncc2)n1CCCc1ccccc1
scaled lipid accumulation score [3]: ≤ -0.005 (inactive) | scaled lipid accumulation score [4]: ≤ -0.005 (inactive) | scaled lipid accumulation score [5]: 0.668 (inactive)

Nc1ncnc2c1ncn2C1CCCO1 (stereo not drawn)
scaled lipid accumulation score [5]: ≤ 0 (inactive) and ≤ -0.006 (inactive) | scaled lipid accumulation score (library stock concentration: 24.4 mM): ≤ -0.005 (inactive)

COc1ccccc1N1CCN(CCCCN2C(=O)c3ccccc3C2=O)CC1 [NAN-190 hydrobromide]
scaled lipid accumulation score [5]: 0.324 (inactive) and 0.002 (inactive)

O=C(O)C=C1CCCc2ccccc2C1O (stereo not drawn)
scaled lipid accumulation score [5]: 0.122 (inactive) and 0.034 (inactive)

Cl.O=C(CCCCCN1CCN(c2ccccc2-c2ccccc2)CC1)NC1CCCc2ccccc21 (stereo not drawn) [LP 12 hydrochloride hydrate]
scaled lipid accumulation score [5]: 0.898 (active)

CC(=O)c1ccc2c(c1)N(CCCN1CCC(CCO)CC1)c1ccccc1S2 [Piperacetazine]
scaled lipid accumulation score: 0.427 (inactive)

CC(=O)c1ccc2c(c1)N(CCCN1CCN(CCO)CC1)c1ccccc1S2
scaled lipid accumulation score [5]: 0.638 (inactive)

CSc1ccccc1N1CCN(CCCCCC(=O)NC2CCCc3ccccc32)CC1.Cl (stereo not drawn)
scaled lipid accumulation score [5]: 1.06 (active)

CC(=O)Nc1cccc2c1c(Sc1ccc(Cl)cc1)c(C)n2CC(=O)O
scaled lipid accumulation score [6]: ≤ -0.009 (inactive) | scaled lipid accumulation score [5]: 0.195 (inactive)

CC[n+]1c(/C=C/N(C)c2ccccc2)n(-c2ccccc2)c2ccc(-c3nc4ccccc4s3)cc21 [Akt Inhibitor IV]
scaled lipid accumulation score [6]: ≤ 0 (inactive)

CCCCCCCCCCCCCCCCCCCC(=O)NCCO [Arachidoyl Ethanolamide]
scaled lipid accumulation score [1]: ≤ 0 (inactive)

COc1cc(/C=C/C(=O)N2CCCCCCC2)cc(OC)c1OC
scaled lipid accumulation score [5]: ≤ 0 (inactive)

C[C@H]1O[C@@H](O[C@H]2[C@@H](O)C[C@H](O[C@H]3[C@@H](O)C[C@H](O[C@H]4CC[C@]5(C)C6C[C@@H](O)[C@]7(C)[C@@H](C8=CC(=O)OC8)CC[C@]7(O)C6CC[C@@H]5C4)O[C@@H]3C)O[C@@H]2C)C[C@H](O)[C@@H]1O (stereo partly drawn) [Digoxin]
scaled lipid accumulation score [7]: 0.937 (active)

C[C@H]1O[C@@H](O[C@H]2[C@@H](O)C[C@H](O[C@H]3[C@@H](O)C[C@H](O[C@H]4CC[C@@]5(C)[C@H](CC[C@@H]6[C@@H]5C[C@@H](O)[C@]5(C)[C@@H](C7=CC(=O)OC7)CC[C@]65O)C4)O[C@@H]3C)O[C@@H]2C)C[C@H](O)[C@@H]1O [Digoxin]
scaled lipid accumulation score: 1.03 (active) | scaled lipid accumulation score [6]: 1.11 (active) | scaled lipid accumulation score [5]: 0.888 (active) and 0.816 (inactive)

C[C@H]1O[C@@H](O[C@H]2[C@@H](O)C[C@H](O[C@H]3[C@@H](O)C[C@H](O[C@H]4CC[C@@]5(C)[C@H](CC[C@@H]6[C@@H]5CC[C@]5(C)[C@@H](C7=CC(=O)OC7)CC[C@]65O)C4)O[C@@H]3C)O[C@@H]2C)C[C@H](O)[C@@H]1O [Digitoxin]
scaled lipid accumulation score [5]: 0.545 (inactive)

C[C@H]1O[C@@H](O[C@H]2[C@@H](O)C[C@H](O[C@H]3[C@@H](O)C[C@H](O[C@H]4CC[C@@]5(C)[C@H](CC[C@@H]6[C@@H]5C[C@@H](O)[C@]5(C)[C@@H](C7=CC(=O)OC7)CC[C@]65O)C4)O[C@@H]3C)O[C@@H]2C)C[C@H](O)[C@@H]1O
scaled lipid accumulation score [5]: 0.599 (inactive)

C[C@H]1O[C@@H](O[C@H]2[C@@H](O)C[C@H](O[C@H]3[C@@H](O)C[C@H](O[C@H]4CC[C@]5(C)C6CC[C@]7(C)[C@@H](C8=CC(=O)OC8)CC[C@]7(O)C6CC[C@@H]5C4)O[C@@H]3C)O[C@@H]2C)C[C@H](O)[C@@H]1O (stereo partly drawn) [Digitoxin]
scaled lipid accumulation score [7]: 1.2 (active)

N[C@@H](Cc1ccc(F)cc1)C(=O)O [p-Fluoro-L-phenylalanine]
scaled lipid accumulation score [5]: ≤ -0.07 (inactive)

Nc1nc(-c2ccc(Cl)c(Cl)c2)c(-c2ccncc2)s1 [CGH 2466 dihydrochloride]
scaled lipid accumulation score [5]: 0.001 (inactive)

O=[N+]([O-])c1cc2nc(O)c(O)nc2cc1[N+](=O)[O-]
scaled lipid accumulation score [5]: ≤ -0.07 (inactive) and ≤ 0 (inactive)

CC(C)[C@H](NC(=O)[C@H](CC(=O)O)NC(=O)[C@H](CCCCN)NC(=O)[C@@H](N)CCCN=C(N)N)C(=O)N[C@@H](Cc1ccc(O)cc1)C(=O)O
scaled lipid accumulation score [5]: ≤ 0 (inactive)

CCOC(=O)[C@]12CC1/C(=N\O)c1ccccc1O2 (stereo partly drawn)
scaled lipid accumulation score [5]: ≤ 0 (inactive) and 0.015 (inactive)

CS(=O)(=O)O.Cc1ccc2c(c1)c1c3n2CCNC3CCC1 (stereo not drawn) [Pirlindole mesylate]
scaled lipid accumulation score [5]: 0.93 (active)

c1cc2c(cc1C1CCCCC1)c1c3n2CCNC3CCC1 (stereo not drawn) [Tetrindole mesylate]
scaled lipid accumulation score [5]: ≤ 0 (inactive)

Cc1ccc2c(c1)c1c3n2CCNC3CCC1 (stereo not drawn) [Pirlindole mesylate]
scaled lipid accumulation score: 0.472 (inactive)
